# Measurements: PubChem BioAssay (NCI)
# Several values for one entry are separate records, joined by “and”; a condition that tells them apart may be missing. Equal values may be shown once. Compounds without any hit were thinned out: in the full panel of roughly 83,000, 20% have a hit.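 A percent growth of 40 corresponds to 60% growth inhibition; 0 means no net growth; -100 means all cells died. Active threshold: below 10.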 Activity calls are given as the source filed them.
# Test system: MDA-MB-468 breast
# Test: NCI-60 one-dose screen, 48 h (100 = growth as untreated, 0 = no growth, -100 = all killed)
# Conditions: 10 µM unless noted
row,Compound,growth
1,C=CC(=O)Nc1cccc(-c2nc(SC)nc(NCCc3ccc(OC)c(OC)c3)c2C#N)c1,19.2% (inactive)
2,COC1=CC(c2ccc[nH]2)=N/C1=C\c1[nH]c(C)c(CC(=O)NCc2ccccc2)c1C,27.3% (inactive)
3,CN1CCN(Cc2ccc(NC(=O)c3[nH]ncc3Nc3ccnc4ccsc34)cc2)CC1,18.5% (inactive)
4,C#CCOc1ccc2ncnc(N3CCN(C(=O)CCl)CC3)c2c1,-9.23% [8.25 µM] (active)
5,Clc1ccc(Nc2nc(Nc3ccccc3)nc(Nc3ccc(-c4cc(-c5ccc(Cl)cc5)on4)cc3)n2)cc1,93.4% (inactive)
6,CS(=O)(=O)c1ccc(N/N=C/c2c(-c3ccc(S(C)(=O)=O)cc3)[nH]c3ccc(F)cc23)cc1,64.3% (inactive)
7,CC(=C(c1ccc(OCCCN(C)C)cc1)c1ccc(OCCCN(C)C)cc1)c1ccc(Cl)cc1,80% (inactive)
8,CCC(=O)C(CC)c1cccc(OC)c1 (stereo not given),102% (inactive)
9,COc1cc(-c2nc3ccccc3o2)cc(CN2CCCCC2)c1O,67.1% (inactive)
10,O=S(=O)(Nc1cc(Br)c(O)c2ccccc12)c1ccc(F)cc1,-48.5% (active)
11,Nc1nc2c(c3ncccc13)C(c1ccc(Cl)c(Cl)c1)Cc1ncccc1-2 (stereo not given),-6.48% (active)
12,CCN1C(=O)N(CC)C2C1NN=c1s/c(=C\c3cc4ccccc4[nH]3)c(=O)n12 (stereo not given),-9.55% (active)
13,CC(=O)Nc1scc[n+]1Cc1ccccc1,103% (inactive)
14,COc1cc(OC)cc(N2C(=O)N(Cc3ccc(C(C)(C)C)cc3)c3ccccc3S2(=O)=O)c1,51.8% (inactive)
15,N#Cc1c(NC(=O)c2cccc(C(F)(F)F)c2)sc2c1CCC(=O)C2,-8.78% (active)
16,COc1cc2c3c(n([C@@H]4CCOC4)c(=O)c2cc1OC)-c1cc2c(cc1C3=O)OCO2,11.2% (inactive)
17,C=C1CCC2C(C)(CO)C(O)CCC2(C)C1CC(NCc1ccccc1)C1=CCOC1=O (stereo not given),98.9% (inactive)
18,N#CSc1c[nH]c2ccc(/C=C/C(=O)/C=C(O)/C=C/c3ccc4[nH]cc(SC#N)c4c3)cc12,-8.53% (active)
19,CC(C)(C)n1cc(-c2ccnc(NCCNS(=O)(=O)c3ccc(O)cc3)c2)c(-c2cccc(O)c2)n1,91.8% (inactive)
20,O=C(Nc1ccc(Oc2ccc(F)cc2)c(Cl)c1)c1cccnc1,57.2% (inactive)

row,Compound,growth
1,C=C(C)[C@@H]1CC[C@]2(CO)CC[C@]3(C)[C@H](CC[C@@H]4[C@@](C)(CCCN)[C@H](C(=C)C)CC[C@]43C)[C@@H]12,-71.4% (active)
2,COc1cc2cc(Oc3ccc(NC(=O)Nc4ccc(Cl)c(Cl)c4)cc3)c(C)nc2cc1OCCN1CCCCC1,103% (inactive)
3,COc1ccc(/C=C(\C#N)c2ccc(OC)cc2)cc1,7.49% (active)
4,O=C(O)COCC(=O)O,93.6% (inactive)
5,CCN1C(=O)N(CC)C2Nn3c(s/c(=C\c4cccc([N+](=O)[O-])c4)c3=O)=NC21 (stereo not given),28.8% (inactive)
6,O=C(NNC(=O)N1c2ccccc2C=Cc2ccccc21)c1ccc2ccccc2c1,87.7% (inactive)
7,Cc1nn(-c2ccccc2)c2nc(N)c(C3=NCCO3)nc12,113% (inactive)
8,Cc1cc2c(C(C)C)c(O)c(O)c(/C=N/O)c2c(O)c1-c1c(C)cc2c(C(C)C)c(O)c(O)c(/C=N/O)c2c1O,20.9% (inactive)
9,Nc1ccc(N=Nc2ccc(S(=O)(=O)O)cc2)cc1S(=O)(=O)O,150% (inactive) and 75.5% (inactive)
10,CCN(CC)CCCC(C)Nc1c2ccc(C)cc2nc2ccc(OC)cc12 (stereo not given),-65.1% (active)
11,COc1ccc(C(=O)N2NC(=O)/C(=C/c3ccc(F)cc3)N=C2c2ccccc2)cc1,90.6% (inactive)
12,COc1cccc(-c2nn(-c3ccccc3)cc2-c2ccnc(NCCCN)c2)c1,17.4% (inactive)
13,COc1cc(/C=C/C(=O)c2cccnc2Nc2ccc(F)cc2)cc(OC)c1OC,16.3% (inactive)
14,OCC(O)C(O)C(O)C(O)/C=N/O (stereo not given),99.5% (inactive)
15,CCCCn1c(-c2ccc(-c3nc(-c4ccc(Cl)cc4)no3)cc2)nc(-c2ccccc2)c1-c1ccccc1,106% (inactive)
16,O=C1c2ccccc2C(=O)c2c1ccc1c(=O)n(-c3ccccc3C(F)(F)F)nnc21,-50.3% (active)
17,Nc1nc(Cl)c2c(C(F)(F)F)cn(CC3CCNCC3)c2n1,26.8% (inactive)
18,Brc1ccc(/C=C(/C2=NCCN2)n2ccc3ccccc32)cc1,50.8% (inactive)
19,CCc1ccc2c(c1)N(CCO)C1=C(C(=O)OC1)C2c1cccc(Br)c1 (stereo not given),25.8% (inactive)
20,N=C(N)c1ccc(-c2ccc(-c3ccc4ccccc4c3)s2)s1,-16.3% (active)
